Here are results for ten molecules from PubChem BioAssay (Tox21).

A short description of assay [1]: qHTS assay to identify small molecule agonists of the vitamin D receptor (VDR) signaling pathway - cell viability counter screen (AID 743224). Also: series mostly up to about 63 µM; nearly all actives have a fitted effect of over 50% in size. In outline:
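Cytotoxicity counter screen: VDR-bla cells, 16 h compound exposure at 37C, 5% CO2; CellTiter-Glo luminescence, 30 min RT, same wells as bla read.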
A general note: qHTS replaces the single test concentration by a dilution series.

Assay [2] is described as follows: qHTS assay to identify small molecule antagonists of the vitamin D receptor (VDR) signaling pathway - cell viability counter screen (AID 743225). Also: nearly all actives have a fitted effect of over 50% in size. The procedure, abridged: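 In this counter screen, VDR-bla HEK 293T cells receive test compound plus 3 nM final calcitriol for 16 h at 37C. Room-temperature steps of 2 h with the beta-lactamase substrate, then 30 min with CellTiter-Glo, precede the luminescence read.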

The nature of assay [3]: qHTS assay to identify small molecule agonists of the NFkB signaling pathway - cell viability counter screen (AID 1159515; calls by dose curve; also: series mostly up to about 61 µM; nearly all actives have a fitted effect of over 55% in size). In outline: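 ME-180 NFkB-bla cells, 2,000/well; overnight attach; compound 5 hr, 37 C/5% CO2; LiveBLAzer substrate 1.5 hr RT; then CellTiter-Glo in same wells, 30 min RT, luminescence read.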
Assay [4] is described as follows: qHTS assay to identify small molecule agonists of the endoplasmic reticulum stress response signaling pathway (AID 1159516; active = well fitted activation curve with a large enough effect in the signal ratio in the repeat runs, not every such curve was filed as active; the % refers to the signal ratio). In outline: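 HeLa ESRE-bla reporter line; cpd 5 h, 37 C/5% CO2; LiveBLAzer B/G FRET substrate 2 h RT; ex 405, em 460/530 nm.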
Assay [5] in a line: qHTS assay to identify small molecule agonists of the endoplasmic reticulum stress response signaling pathway - cell viability counter screen (AID 1159517; calls by dose curve;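 also: HeLa cells carrying an ER stress response element beta-lactamase reporter; series mostly up to about 61 µM; nearly all actives have a fitted effect of over 50% in size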). The procedure, abridged: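 Cytotoxicity of test compounds toward ESRE-bla HeLa cells was assessed after 5 hr exposure. The luminescent CellTiter-Glo signal was measured 30 min after reagent addition.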
Assay [6] is described as follows: qHTS assay to identify small molecule antagonists of the retinoid-related orphan receptor gamma (ROR-gamma) signaling pathway - cell viability counter screen (AID 1159520). Also: nearly all actives have a fitted effect of over 50% in size. The procedure, abridged:
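Tet-on ROR gamma CHO cells (1,000/well) were plated 4 hr, given compounds in DMSO for 2 hr at 37 C, then induced with 1 uM final doxycycline for 16 hr. Viability was read as ATP by CellTiter-Glo luminescence after 30 min.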

For assay [7], the target named is Nuclear receptor ROR-gamma (Homo sapiens) (UniProt P51449). Nature of the assay: qHTS assay to identify small molecule antagonists of the retinoid-related orphan receptor gamma (ROR-gamma) signaling pathway (AID 1159521; also: nearly all actives have a fitted effect of over 50% in size; also: potency is read from the fitted curve at half-maximal effect). The procedure, abridged:
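Screening format: cell-based luciferase reporter in CHO cells with doxycycline-inducible RORγ. Compound pre-exposure lasts 2 h, doxycycline is 1 uM final, induction runs 16 h at 37 C, and ONE-Glo luminescence is read.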

Assay [8] is described as follows: qHTS assay to identify small molecule agonists of the AP-1 signaling pathway - cell viability counter screen (AID 1159525; calls by dose curve; also: nearly all actives have a fitted effect of over 55% in size). In outline:
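Each titration point was normalised to DMSO and tetra n-octyl ammonium bromide controls. The read was Cell Titer Glo luminescence after 30 min at RT, following 5 h compound exposure of ME-180 AP-1-bla cells at 37 °C.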

Assay [9] is described as follows: qHTS assay to identify small molecule agonists of the AP-1 signaling pathway (AID 1159526; calls by dose curve).
Assay [10] deals with Retinoic acid receptor RXR-alpha (Homo sapiens) (UniProt P19793). Nature of the assay: qHTS assay to identify small molecule agonists of the RXR signaling pathway (AID 1159527; calls by dose curve; also: nearly all actives have a fitted effect of over 35% in size). In outline:
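Fluorescence ratio readout (460 vs 530 nm) from GeneBLAzer RXR-alpha HEK 293T cells after 16 hr compound treatment; cells seeded 5 hr beforehand in low-serum, charcoal-stripped medium.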

A short description of assay [11]: qHTS assay to identify small molecule antagonists of the retinoid acid receptor (RAR) signaling pathway - cell viability counter screen (AID 1159551). Also: nearly all actives have a fitted effect of over 35% in size. In outline:
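C3RL4 RARE-luciferase line; cpds + retinol 1 uM final, 6 h, 37 C/5% CO2; CellTiter-Glo ATP luminescence, 30 min RT.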

The nature of assay [12]: qHTS assay to identify small molecule agonists of the RXR signaling pathway - cell viability counter screen (AID 1159529). In outline: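 Viability read-out for the RXR-alpha agonist qHTS: luminescent CellTiter-Glo signal after 30 min at RT. HEK 293T bla reporter cells, 2% charcoal-stripped FBS, 16 hr compound incubation; tetraoctyl ammonium bromide as cytotoxic control.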

The nature of assay [13]: qHTS assay to identify small molecule antagonists of the retinoic acid receptor (RAR) signaling pathway (AID 1159552; also: nearly all actives have a fitted effect of over 50% in size; also: potency is read from the fitted curve at half-maximal effect). The procedure, abridged: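 Using a RARE-driven luciferase construct in C3RL4 cells, retinol at 1 uM final provided the agonist stimulus while compounds were co-applied. After 6 hours at 37 C, luminescence was recorded to flag inhibitors of retinol signaling.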

The nature of assay [14]: qHTS assay to identify small molecule agonists of the retinoic acid receptor (RAR) signaling pathway (AID 1159553). In outline:
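RARE-luc C3RL4 cells; overnight attachment 37 C/5% CO2; compound (DMSO) 6 hr; luciferase reagent, 30 min RT; luminescence read-out.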

Inconclusive results are not listed. Unmarked numbers belong to inactive results. Calls of active or inactive are those of the source. Unless noted, calls follow the shape of the dose curve; as a rule, active = well fitted curve in the direction sought with a large enough effect in the repeat runs; inconclusive = weak or mixed curves; inactive = no such curve, though single readings can be large; an effect the other way counts as inactive or inconclusive.

Sequence of Retinoic acid receptor RXR-alpha (Homo sapiens) (P19793 whole entry, looked up): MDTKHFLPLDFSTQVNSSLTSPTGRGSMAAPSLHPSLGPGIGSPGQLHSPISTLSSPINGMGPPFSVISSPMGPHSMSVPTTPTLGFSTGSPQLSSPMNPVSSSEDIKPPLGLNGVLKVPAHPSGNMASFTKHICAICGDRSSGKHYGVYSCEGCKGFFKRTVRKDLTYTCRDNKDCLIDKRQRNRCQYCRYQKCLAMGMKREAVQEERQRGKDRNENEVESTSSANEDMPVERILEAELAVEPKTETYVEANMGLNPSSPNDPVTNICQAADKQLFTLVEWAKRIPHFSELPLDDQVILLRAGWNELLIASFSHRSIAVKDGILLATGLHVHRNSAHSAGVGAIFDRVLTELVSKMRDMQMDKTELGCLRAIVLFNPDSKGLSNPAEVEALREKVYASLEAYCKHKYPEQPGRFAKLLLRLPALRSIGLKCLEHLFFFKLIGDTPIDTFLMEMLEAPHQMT

On to `OCC1CO1` (stereo unspecified), for which the Potency entry in assay [1], in assay [2], in assay [3], in [4], in assay [5] and in assay [6] was “inactive” throughout. The Potency entry in assay [7], in assay [8], in [9], in assay [10] and in assay [11] was “inactive” in each case.

For `O=C(N/N=C/c1ccc([N+](=O)[O-])o1)c1cc([N+](=O)[O-])cc([N+](=O)[O-])c1O`, the Potency result in assay [1], in assay [2], in [3], in assay [4], in assay [5] and in assay [6] was “inactive” throughout. The Potency result in assay [7], in assay [8], in assay [9], in [12], in assay [11] and in assay [13] was “inactive” throughout.

As for `CN1C(=O)CN=C(c2ccccc2)c2cc([N+](=O)[O-])ccc21`, the Potency entry in assay [1], in [3], in [4], in assay [5], in assay [6] and in [7] was “inactive” in each case. For the same molecule, the Potency entry in assay [8], in [9], in [10], in [11] and in assay [13] was “inactive” in each case.

Regarding `CCCSP(=S)(OCC)Oc1ccc(SC)cc1` (stereo unspecified), the Potency entry in assay [2], in assay [3], in assay [4], in [5], in assay [6] and in assay [7] was “inactive” each time. Further, the Potency result in assay [8], in assay [9], in assay [12], in assay [11] and in assay [13] was “inactive” in each case.

With `CC(C)(C)NCC(O)c1cc(Cl)c(N)c(C(F)(F)F)c1` (stereo unspecified), the Potency result in [1], in assay [2], in assay [3], in assay [4], in assay [5] and in assay [6] was “inactive” throughout. For the same molecule, the Potency result in assay [7], in assay [8], in [9], in [10], in assay [11] and in assay [13] was “inactive” in each case. For the same molecule, in assay [14], the Potency entry is “inactive”.

Consider `CCCCCl`, for which the Potency result in assay [1], in [2], in assay [3], in assay [4], in assay [5] and in [6] was “inactive” in each case. The Potency result in assay [7], in [8], in assay [9], in assay [12], in assay [11] and in assay [13] was “inactive” each time.

In the case of `CCCC[N+](CCCC)(CCCC)CCCC`, the Potency result in assay [1], in assay [2], in [3], in [4], in [5] and in assay [6] was “inactive” throughout. Moreover, the Potency result in [7], in [8], in [9], in assay [12], in [11] and in [14] was “inactive” throughout.

Regarding `C#C[C@]1(O)CC[C@H]2[C@@H]3CCC4=CC(=O)CCC4=C3C=C[C@@]21CC`, the Potency entry in assay [1], in assay [2], in [3], in assay [4], in [5] and in assay [6] was “inactive” in each case. Further, the Potency entry in assay [8], in [9], in assay [10] and in [11] was “inactive” in each case. The Potency in assay [7] and in [13] was 9.44 µM (active) in each case.

Regarding `O=S(=O)(c1ccccc1)c1ccccc1`, the Potency result in assay [1], in assay [2], in assay [3], in assay [4], in assay [5] and in [6] was “inactive” each time. Also, the Potency entry in assay [7], in assay [8], in [9], in assay [12], in assay [11] and in assay [13] was “inactive” each time.

In the case of `O=C1NC(=O)C(=O)C(=O)N1`, the Potency entry in assay [2], in assay [3], in assay [4], in [5], in assay [6] and in [7] was “inactive” each time. Also, the Potency result in assay [8], in [9], in [10] and in assay [11] was “inactive” in each case.
